CYP2C9 activ = activators of human CYP2C9 | recombinant CYP2C9, luciferin-H conversion, luminescence; hits give high values; factor 1 = untreated enzyme, 0 = blocked | 96,000 compounds, 1.4% hits | AID 1024 | activation factor at 5 µM;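 active = activation factor of 2 or more for CYP2C9 at a 5 µM dose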
CYP2C19 inh = human CYP2C19 inhibition; P33261; CYP2C19 Supersomes, luciferin-H EGE luminescence, 30 min; inhibition, % at 5 µM; 96,000 compounds, 21% hits; AID 778;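 active = CYP2C19 inhibition above a set limit at 5 µM in the primary screen, cut at about 50% in these data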
Target sequence (P33261 whole entry, looked up): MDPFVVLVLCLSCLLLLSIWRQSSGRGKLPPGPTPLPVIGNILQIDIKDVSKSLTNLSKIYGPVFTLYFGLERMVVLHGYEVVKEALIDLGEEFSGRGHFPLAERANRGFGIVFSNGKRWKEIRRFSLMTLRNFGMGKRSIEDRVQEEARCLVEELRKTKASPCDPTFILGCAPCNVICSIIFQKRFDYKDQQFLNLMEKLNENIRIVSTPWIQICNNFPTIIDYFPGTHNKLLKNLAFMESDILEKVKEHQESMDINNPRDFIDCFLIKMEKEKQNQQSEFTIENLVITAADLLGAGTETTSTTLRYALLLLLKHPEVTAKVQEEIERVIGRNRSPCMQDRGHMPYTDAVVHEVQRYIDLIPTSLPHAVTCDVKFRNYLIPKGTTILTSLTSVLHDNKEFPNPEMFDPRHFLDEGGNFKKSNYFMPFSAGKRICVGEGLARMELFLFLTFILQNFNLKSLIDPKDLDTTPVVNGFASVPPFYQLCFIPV
CYP2C9 inhib = inhibitors of human CYP2C9; 96,000 compounds, 20% hits; AID 777; P11712; inhibition, % at 5 µM; CYP2C9 Supersomes, luciferin-H conversion, luminescence;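 active = blocking of liver enzyme CYP2C9 beyond about 50% at 5 µM, limit read from the data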
Measles CPE = protection of cells from measles virus. Measles virus-infected cells, CPE protection, absorbance. protection (pct of control), % at 4 µM. 140,000 compounds, 1.5% hits. AID 841; in the data active = protection mostly above about 24%, no sharp cut-off; inactive = mostly below about 26%
CYP2C19 activ = increases human CYP2C19 enzyme activity. 96,000 tested, under 10 active. P33261. recombinant CYP2C19, luciferin-H EGE luminescence; hits give high values; 0 = fully inhibited enzyme, 1 = untreated enzyme. activation factor at 5 µM;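 active = activation factor of at least 2 at 5 µM in the primary screen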
Large screens that a line does not name were inactive. In the library only some 22% were active in any assay of this set; here they are far more common.

COc1ccc(Cn2nnnc2C(C(C)C)N2CCN(c3ccccc3OC)CC2)cc1 (centres undefined)	CYP2C19 inh 92, CYP2C9 inhib 97
COc1ccc(/C=C/C(=O)NC(=S)NNC(=O)c2cccnc2)cc1OC	none
CCCOc1ccccc1NC(=O)/C=C/C(N)=O	none
CC(=O)Nc1ccc(Br)cc1C(=O)C(=O)O	none (no result: CYP2C9 activ, CYP2C19 inh, CYP2C9 inhib, CYP2C19 activ)
COc1cc(C2C(C(=O)N3CCOCC3)=C(C)NC3=C2C(=O)CCC3)ccc1OC(C)=O (centres undefined)	none
Cc1nc(SCC(=O)NCc2ccc3c(c2)OCO3)c(C#N)c2c1CCCC2	CYP2C19 inh 84, CYP2C9 inhib 87 (no result: Measles CPE)
CCn1c(C(=O)N2CCCC(C(=O)NCCc3ccc(C)cc3)C2)cc2sccc21 (centres undefined)	CYP2C9 inhib 50
CCCCN(c1ccccc1)c1ncnc2nc[nH]c12	none
COc1ccc(OCC(=O)Nc2cccc(NC(=O)COc3ccc(OC)cc3)n2)cc1	CYP2C9 inhib 72
CCOc1ccc(/C(O)=C2/C(=O)C(=O)N(c3ncccn3)C2c2ccccc2)cc1 (centres undefined)	none (no result: CYP2C9 activ, CYP2C19 inh, CYP2C9 inhib, CYP2C19 activ)
Cc1cc(C)n(-c2ccc(Cl)c(C(=O)Nc3cc(C(F)(F)F)ccc3Cl)n2)n1	none (no result: CYP2C9 activ, CYP2C19 inh, CYP2C9 inhib, CYP2C19 activ)
O=C(c1ccc2nccnc2c1)N1CCN(Cc2ccc3c(c2)OCO3)CC1	none
CN(C)CCCNCC(=O)Nc1ccccc1N1CCOCC1	CYP2C9 inhib 67.4
COc1ccc(/C=C(\C#N)C(=O)OCC(=O)Nc2c(C)cccc2C(C)C)cc1	none (no result: CYP2C9 activ, CYP2C19 inh, CYP2C9 inhib, CYP2C19 activ)
Cc1onc(COc2ccccc2O)c1Br	CYP2C19 inh 72.7
COC(=O)c1c(C)oc2ccc(N(C(=O)c3ccncc3)S(=O)(=O)c3ccc(C)cc3)cc12	CYP2C19 inh 100.0, CYP2C9 inhib 98.5
CC1CCCN(C(=O)C2c3ccccc3C(=O)N3CCc4ccccc4C23)C1 (centres undefined)	none
CCC(C)c1ccc(-c2cc(C(=O)OCC(=O)Nc3cc(C)on3)c3ccccc3n2)cc1 (centres undefined)	CYP2C19 inh 51
COc1ccc(N2CCCn3c2nc2c3c(=O)n(Cc3ccccc3F)c(=O)n2C)c(OC)c1	none
CCCCCCC(=O)N1CCC(c2nc3c(nnn3Cc3ccccc3Cl)c(=O)[nH]2)CC1	CYP2C9 inhib 93
CCc1ccc2c(c1)C(c1cccs1)=NNC(c1cccnc1)=N2	none
O=C(COC(=O)C12CC3CC(CC(C3)C1)C2)Nc1ncc(Cl)cc1Cl	CYP2C19 inh 79
CC(C)C(NS(=O)(=O)c1ccc2c(c1)oc(=O)n2C)C(=O)N1CCN(Cc2ccccc2)CC1 (centres undefined)	none
COC(=O)c1ccc(CSc2nc3cc(Cl)ccc3s2)o1	none
COc1ccc(/C=C2\SC(=NCc3ccccc3)N(Cc3ccccc3)C2=O)cc1OC	CYP2C19 inh 71.9
CCOc1ccc(-n2c(SCC(=O)Nc3ccc4c(c3)OCCO4)nc3c(c2=O)SCC3)cc1	CYP2C19 inh 77, CYP2C9 inhib 63
COc1ccccc1NC(=O)c1ccc(-n2cccn2)nc1	CYP2C9 activ 2
O=C(Nc1cccc(Cl)c1)O/N=C\c1ccncc1	CYP2C19 inh 88.6, CYP2C9 inhib 89.9
FC(F)(F)c1nc(-c2cccs2)ncc1-c1nnnn1-c1ccc(Cl)cc1	CYP2C9 inhib 52
CCOc1ccc(Cl)cc1S(=O)(=O)n1cnc2cc(C)c(C)cc21	CYP2C19 inh 91, CYP2C9 inhib 58
O=C(NC1CCCCC1)C(c1ccc2ncccc2c1)N(Cc1cccs1)C(=O)c1cccs1 (centres undefined)	CYP2C19 inh 60, CYP2C9 inhib 59
CCCS(=O)(=O)N1CCC(C(=O)NCCN(C)Cc2ccccc2)CC1	none
CCOC(=O)c1nc2ccccc2nc1C	none (no result: CYP2C9 activ, CYP2C19 inh, CYP2C9 inhib, CYP2C19 activ)
O=C(CN1C(=O)CC(c2ccco2)Sc2ccccc21)NCc1ccc2c(c1)OCO2 (centres undefined)	CYP2C19 inh 94, CYP2C9 inhib 86
O=C(O)CN(c1ccc(F)cc1)S(=O)(=O)c1ccc2c(c1)OCCO2	none
COC(=O)c1ccc(COC(=O)C23CC4CC(CC(O)(C4)C2)C3)o1	none
O=C(NC1CCCCC1)C(c1ccco1)N(Cc1cccnc1)C(=O)C1COc2ccccc2O1 (centres undefined)	CYP2C19 inh 84, CYP2C9 inhib 76
CC(Oc1ccc(Cl)cc1Cl)C(=O)NCCN1CCOCC1 (centres undefined)	none
CC1(C)OC(=O)N(CCc2ccccc2)C1(C)O (centres undefined)	none
c1ccc2c(c1)Cc1cc(CN3CCOCC3)ccc1-2	CYP2C19 inh 62
CC(C)(C)c1ccc(C(=O)NCC(=O)OCC(=O)c2ccc3c(c2)-c2ccccc2C3)cc1	none (no result: CYP2C9 activ, CYP2C19 inh, CYP2C9 inhib, CYP2C19 activ)
NC(Cc1ccc(Oc2ccc(O)cc2)cc1)C(=O)O (centres undefined)	none (no result: CYP2C9 activ, CYP2C19 inh, CYP2C9 inhib, CYP2C19 activ)
CCc1cccc(C)c1NC(=O)CSc1nnc(-c2cc3cc(Br)ccc3o2)n1CC	CYP2C9 inhib 56.2
CC(C)C(OC(=O)c1cccs1)C(=O)NCc1cccs1 (centres undefined)	CYP2C19 inh 91, CYP2C9 inhib 66
CCC(=O)N(Cc1cc2cc(OC)ccc2[nH]c1=O)c1cccc(C)c1	none
O=C(NCc1ccc2c(c1)OCO2)C(=O)NC1CCCCC1	none
Cc1ccccc1Cn1ccc(-c2ccc3c(c2)OCO3)n1	CYP2C19 inh 58, CYP2C9 inhib 50
CCOc1cc(C=O)ccc1OS(=O)(=O)c1ccc(NC(C)=O)cc1	none (no result: CYP2C9 activ, CYP2C19 inh, CYP2C9 inhib, CYP2C19 activ)
O=C(NC1CCc2ccccc21)C1CCN(S(=O)(=O)c2ccc(Cl)cc2)CC1 (centres undefined)	none (no result: CYP2C9 activ, CYP2C19 inh, CYP2C9 inhib, CYP2C19 activ)
O=C(CN1CCOCC1)Nc1nc(-c2ccc3c(c2)CCN3S(=O)(=O)c2ccccc2)cs1	CYP2C19 inh 67.6, CYP2C9 inhib 86.4
C=C1C(C(=O)N2CCOCC2)C1C(=O)N1CCOCC1 (centres undefined)	none
O=C(Nc1ccc2cn[nH]c2c1)c1ccc(Cl)c(S(=O)(=O)N2CCOCC2)c1	none (no result: CYP2C9 activ, CYP2C19 inh, CYP2C9 inhib, CYP2C19 activ)
O=C(N/N=C/c1ccc2c(c1)OCO2)C(O)c1ccccc1 (centres undefined)	none (no result: CYP2C9 activ, CYP2C19 inh, CYP2C9 inhib, CYP2C19 activ)
CNC(=S)NNC(=O)Cc1ccc(OC)c(OC)c1	none
Cc1ccnc2nc(C(=O)OCC(=O)NCCc3ccccc3)nn12	none (no result: CYP2C9 activ, CYP2C19 inh, CYP2C9 inhib, CYP2C19 activ)
Cc1ccccc1N1CCN(CCCN2C(=O)CC(=C(c3ccccc3)c3ccccc3)C2=O)CC1	CYP2C19 inh 73.0, CYP2C9 inhib 50.0
CC12CCC(C/C1=N\N=C1\NC(=O)/C(=C\c3ccc(Cl)cc3)S1)C2(C)C (centres undefined)	none (no result: CYP2C9 activ, CYP2C19 inh, CYP2C9 inhib, CYP2C19 activ)
Fc1ccc2c(c1)C(c1ccncc1)=NNC(c1ccc(Br)cc1)=N2	none (no result: CYP2C9 activ, CYP2C19 inh, CYP2C9 inhib, CYP2C19 activ)
O=C(Nc1c(C(=O)Nc2cccc(F)c2)oc2ccccc12)c1ccc2c(c1)OCO2	none
Cc1ccc2[nH]c3c(=O)n(CCCN4CCOCC4)cnc3c2c1	CYP2C19 inh 68
CC(C)C1Cc2[nH]c(=O)c(C(=O)O)cc2CO1 (centres undefined)	none
COc1ccc(C(=O)c2ccc(OC)c(OC)c2)cc1OC	none
Cn1c(=O)c2c(nc(N3CCCCCC3)n2Cc2cccc3ccccc23)n(C)c1=O	CYP2C19 inh 76, CYP2C9 inhib 90
CCOC(=O)/C=C1\Nc2ccccc2OC1=O	none (no result: CYP2C9 activ, CYP2C19 inh, CYP2C9 inhib, CYP2C19 activ)
O=C(NCCc1ccccc1)c1ccc(CS(=O)(=O)Cc2ccccc2F)o1	none
COC(=O)c1cccc(NC(=O)CSc2nnc(COc3ccccc3)n2C)c1	none
Cc1ccc(S(=O)(=O)NC(C(=O)OCC(=O)NC(=O)c2cccn2C)C(C)C)cc1 (centres undefined)	CYP2C19 inh 59
CCOC(=O)Cc1nnc(NC(=O)C(CC)Sc2nnc3c4ccccc4n(C)c3n2)s1 (centres undefined)	CYP2C9 inhib 94.1

Screens from PubChem.
